Sampled rows, rich in hits. Any-hit rate of the full collection: about 2.8%.
MsrA inh – bovine MsrA inhibition. purified bovine MsrA, absorbance read-out. inhibition, % at 15.5 µM. actives 0.75% (n = 360,000). AID 651718
bovine MsrA act – bovine methionine sulfoxide reductase A activation; purified bovine MsrA, absorbance read-out; activation, % at 10.6 µM; actives 0.3% (n = 360,000); in the data active means activation above about 7.5%
rCAG binder – binds r(CAG) RNA repeats | r(CAG) RNA repeat, TO-PRO-1 dye displacement fluorescence | inhibition, % at 3 µM | AID 651821 | actives 1.3% (n = 370,000);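 active means inhibition above the plate cutoff, the mean of all test compounds on that plate plus 3 SD, cut at about 35% in these data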;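 further: higher means more dye released from RNA so lower well fluorescence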
HGIII-sPLA2 inh – Inhibits HGIII-sPLA2 liposome hydrolysis, primary screen | Q9NZ20 | QFRET BODIPY PC-A2 liposome hydrolysis, fluorescence | actives 0.56% (n = 370,000) | inhibition, % at 12.2 µM;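 active means inhibition above mean plus 3 SD of compounds lying within the high and low control bounds, cut at about 19% in these data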
Target sequence (Q9NZ20 whole entry, looked up): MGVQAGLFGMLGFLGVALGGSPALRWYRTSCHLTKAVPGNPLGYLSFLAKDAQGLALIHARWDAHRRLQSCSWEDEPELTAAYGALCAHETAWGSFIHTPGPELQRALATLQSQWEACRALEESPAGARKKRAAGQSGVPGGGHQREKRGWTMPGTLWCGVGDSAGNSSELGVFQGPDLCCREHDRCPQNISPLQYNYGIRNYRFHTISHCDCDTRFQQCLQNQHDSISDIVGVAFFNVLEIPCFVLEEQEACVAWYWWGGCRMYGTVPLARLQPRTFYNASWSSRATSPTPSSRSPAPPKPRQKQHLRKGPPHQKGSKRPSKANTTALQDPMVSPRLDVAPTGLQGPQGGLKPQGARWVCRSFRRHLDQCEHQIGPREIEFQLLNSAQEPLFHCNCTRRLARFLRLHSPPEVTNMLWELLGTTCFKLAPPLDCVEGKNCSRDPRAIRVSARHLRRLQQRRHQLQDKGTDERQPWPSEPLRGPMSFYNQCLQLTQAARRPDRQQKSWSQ
MsrA inh confirm – confirmation of bovine MsrA inhibitors. AID 651822. actives 41% (n = 2,300). purified bovine MsrA, absorbance read-out. inhibition, % at 15.5 µM. shares compounds with MsrA inh;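 further: coupled to thioredoxin reductase with NADPH and selenocystamine and DMSO as substrate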
Hits are given with their value; – = inactive; · = no result given. Unless noted, no stated cut-off is given here; in the data, active means inhibition above about 4.5%; inactive means the rest.

SMILES	MsrA inh	bovine MsrA act	rCAG binder	HGIII-sPLA2 inh	MsrA inh confirm
CCCCCNc1nc(NCCCO)c(C#N)c2c1CN(C)CC2	5.0	–	–	–	–
CC1CCN(C(=O)CN2C(=O)C(=O)N(C)C2=O)c2ccccc2S1 (configuration not stated)	–	–	–	–	·
CC1CCN(c2nc3nonc3nc2N2CCC(C)CC2)CC1	–	–	–	–	·
CC(=O)COc1ccc2oc(=O)cc(-c3cc4ccccc4o3)c2c1	13	–	–	–	12
CN(C)C(=O)c1cn(-c2ccccc2)nc1-c1cc2ccccc2o1	–	–	–	–	·
O=C(Nc1nc2ccccc2s1)c1ccc(N2CCCCC2)c([N+](=O)[O-])c1	4.7	–	–	–	–
COc1ccc(C(=O)Nc2cccc(/C=C/c3nc4ccccc4c(=O)[nH]3)c2)cc1	–	–	–	–	·
COCC(C)NC(=O)CCSc1nc(-c2ccc(OC)cc2)cc(C(F)(F)F)n1 (configuration not stated)	5.0	–	–	–	–
O=C(NCC1CCCO1)C(=O)N/N=C/c1ccc(O)c(Cl)c1 (configuration not stated)	5.3	–	–	–	–
Cc1ccc(/C=N/c2sc3c(c2C#N)CCC3)s1	–	–	–	–	·
COCCCn1c(SCC(=O)c2c(N)n(C3CC3)c(=O)[nH]c2=O)nnc1-c1ccccc1Cl	–	–	–	–	·
CN(C)c1ccc(C(=O)Nc2ccc(S(=O)(=O)NC3=NCCCCC3)cc2)cc1	5.1	–	–	–	–
COc1cccc(NC(=O)CN(C)C(=O)CNC(=O)c2sc3ccccc3c2Cl)c1	–	–	–	–	·
COc1ccc(C(=O)OCC(=O)c2ccc(C3CCCCC3)cc2)cc1	–	–	–	–	·
O=C(OCC#CCSc1nnc(-c2ccncc2)o1)c1cccs1	–	–	–	–	·
COc1ccc(CNS(=O)(=O)CC2NCc3ccc(C)cc32)cc1 (configuration not stated)	·	·	–	–	·
Cc1cc2oc(=O)cc(-c3cc4ccccc4o3)c2cc1O	6.5	–	–	–	–
COc1ccc(-c2csc3nc(C)n(-n4cccc4)c(=O)c23)cc1	8.6	–	–	–	–
O=C(N/N=C\c1ccc(O)c([N+](=O)[O-])c1)c1ccccc1-n1cccc1	6.6	–	–	–	–
C/C(=N\Nc1ccc(S(N)(=O)=O)cc1[N+](=O)[O-])c1ccc2c(c1)OCO2	21	–	–	–	15
O=Cc1cnc(N2CCCCC2)s1	5.0	–	–	–	6.9
CCN(CC)c1ccc(/C=N/n2c(C)cc(C)cc2=O)cc1	5.1	–	–	–	–
Cc1cccc(C)c1NC(=O)C(CCc1ccccc1)n1c(=O)c(-c2cc3ccccc3[nH]2)nc2ccccc21 (configuration not stated)	–	·	–	–	·
CCC(CC)=NNc1ccc(S(N)(=O)=O)cc1[N+](=O)[O-]	–	–	–	–	·
Cc1cc(N2CCOCC2)ccc1/C=C1\NC(=O)N(CC(=O)Nc2ccc(F)cc2)C1=O	5.6	–	–	–	–
SMILES	MsrA inh	bovine MsrA act	rCAG binder	HGIII-sPLA2 inh	MsrA inh confirm
Cc1cccc(C(=O)Nc2oc(-c3ccccc3)cc2C#N)c1	–	–	–	–	·
COc1cccc(Nc2nc3ccccc3nc2NS(=O)(=O)c2ccc(NC(C)=O)cc2)c1	·	–	·	·	·
COc1ccc(-n2c(SCC(=O)Nc3ccc(C(=O)O)cc3)nnc2-c2cccs2)cc1	–	–	–	–	·
COCCCn1cnnc1SCC(=O)Nc1ccc(S(=O)(=O)N2CCCC2)cc1	–	–	–	–	·
O=C(Cn1cnnn1)NC1CCCN(Cc2ccccc2F)C1 (configuration not stated)	–	–	–	–	·
CN(C(=O)c1cccc(NC(=O)Cc2ccc(NC(=O)C3CCN(C(=O)c4ccccc4)CC3)cc2)c1)C1CC1	–	–	–	–	·
CN(C)/C=C1\N=C(c2ccccc2)OC1=O	8.9	–	–	–	6.0
O=c1cc(-c2ccc(O)cc2)oc2cc(O[C@@H]3O[C@H](CO)[C@@H](O)[C@H](O)[C@H]3O[C@@H]3OC[C@](O)(CO)[C@H]3O)cc(O)c12	5.3	–	–	–	–
CC(C)(C)C(=O)NC1(C(F)(F)F)NC(=O)N(CCc2ccccc2)C1=O (configuration not stated)	–	–	–	–	·
COc1ccc(C(=O)N/C(=C\c2ccccc2)C(=O)Nc2ccc(C(=O)O)cc2)cc1	–	–	–	–	·
Cc1ccc(NC(=O)Cn2c(=O)oc3ccccc32)cc1	–	–	–	–	·
COc1ccc(C(=O)N/N=C/c2sc(=O)n(Cc3cccc(C(=O)O)c3)c2Cl)cc1	9.0	–	–	–	5.6
Cc1ccccc1-n1c(C)cc(/C=C2/C(=N)N3C(c4ccccc4)=CSC3=NC2=O)c1C	–	–	–	–	·
O=C1CS/C(=N/N=C/c2c[nH]c3ccccc23)N1	–	–	–	–	·
COc1ccc(C(=O)N(CN2CCCC2=O)c2nccs2)cc1OC	7.5	–	–	–	5.1
COc1ccc(CN=C2NC(=O)CC(C(=O)Nc3ccc([N+](=O)[O-])cc3C)S2)cc1 (configuration not stated)	–	–	–	–	·
COc1ccc(C2(C(=O)NC(C)C)CCCC2)cc1OC	–	–	–	–	·
CCOC(=O)CSC1=C(C#N)C(=O)NC(c2ccc(OC)cc2)S1 (configuration not stated)	6.6	–	–	–	6.3
CN1c2ccccc2C(O)=C(C(=S)Nc2ccccc2)S1(=O)=O	5.3	–	–	–	6.1
COc1ccc(/C=N/NC(=O)c2cccc([N+](=O)[O-])c2)cc1O	–	–	–	–	·
Cc1csc2ncc(C(=O)N3c4ccccc4CC3C)c(=O)n12 (configuration not stated)	6.4	–	–	–	–
C/C(=N/O)c1cc(C(C)(C)C)c(O)c(C(C)(C)C)c1	12	–	–	–	11
O=C(Nc1nccs1)[C@@H]1CCCN1S(=O)(=O)c1ccc(Cl)cc1	–	–	–	–	·
Cn1c(SCC(=O)Nc2nccs2)nnc1-c1ccc(S(=O)(=O)N2CCCC2)cc1	–	–	–	–	·
O=C(NCC1CCCO1)C(=O)NCC(c1ccco1)N1CCN(c2ccccc2)CC1 (configuration not stated)	–	–	–	–	·
SMILES	MsrA inh	bovine MsrA act	rCAG binder	HGIII-sPLA2 inh	MsrA inh confirm
COc1ccc(-c2c[nH]c(=O)[nH]c2=O)cc1OC	–	–	–	–	·
CCCc1cc(=O)[nH]c(SCC(=O)N(CC)Cc2ccccc2)n1	–	–	–	–	·
COc1nccnc1NS(=O)(=O)c1ccc(N/C=C2\CCCCC2=O)cc1	5.3	–	–	–	4.6
Cn1ccc(C(=O)N/N=C/c2c[nH]c3ccccc23)n1	5.7	–	–	–	–
CN1CCN(C(=O)CN2C(=O)COc3ccc(S(=O)(=O)N4CCOCC4)cc32)CC1	–	–	–	–	·
NS(=O)(=O)c1ccc(N/N=C/c2ccc[nH]2)c([N+](=O)[O-])c1	5.1	–	–	–	5.5
C=CCSc1nc(-c2ccccc2)c(C#N)c(=O)[nH]1	–	–	–	–	·
CC1(C)CC(NNCCC#N)=CC(=[N+]2CCCC2)C1	–	–	–	–	·
O=C(N/N=C/c1ccc(O)c([N+](=O)[O-])c1)C(O)(c1ccccc1)c1ccccc1	6.4	–	–	–	4.9
O=C1C(=O)N(CCCN2CCOCC2)C(c2ccc([N+](=O)[O-])cc2)/C1=C(/O)c1ccc2c(c1)OCO2 (configuration not stated)	5.7	–	–	–	–
CCOc1cc(/C=C2\SC(=S)N(NC(=O)c3cccnc3)C2=O)ccc1O	–	–	–	–	·
Cn1nnc2c(N3CCCCC3)nccc21	–	–	–	–	·
Cc1ccc(NC2=C/C(=N/S(=O)(=O)c3cccs3)c3ccccc3C2=O)cc1C	–	–	–	–	·
